About 2,100 (0.53%) of roughly 400,000 compounds were called active. Inconclusive results (about 14%) are left out. No rule for the calls is given here. This excerpt belongs to a sample that is enriched for actives.

In the assay the target is Ataxin-2 (Homo sapiens) (UniProt Q99700). Kind of assay: qHTS for Inhibitors of ATXN expression. Type of assay: functional. (In general: In qHTS, concentration-response curves come from the screen itself.)
Chain of Ataxin-2 (Homo sapiens) (Q99700 whole entry): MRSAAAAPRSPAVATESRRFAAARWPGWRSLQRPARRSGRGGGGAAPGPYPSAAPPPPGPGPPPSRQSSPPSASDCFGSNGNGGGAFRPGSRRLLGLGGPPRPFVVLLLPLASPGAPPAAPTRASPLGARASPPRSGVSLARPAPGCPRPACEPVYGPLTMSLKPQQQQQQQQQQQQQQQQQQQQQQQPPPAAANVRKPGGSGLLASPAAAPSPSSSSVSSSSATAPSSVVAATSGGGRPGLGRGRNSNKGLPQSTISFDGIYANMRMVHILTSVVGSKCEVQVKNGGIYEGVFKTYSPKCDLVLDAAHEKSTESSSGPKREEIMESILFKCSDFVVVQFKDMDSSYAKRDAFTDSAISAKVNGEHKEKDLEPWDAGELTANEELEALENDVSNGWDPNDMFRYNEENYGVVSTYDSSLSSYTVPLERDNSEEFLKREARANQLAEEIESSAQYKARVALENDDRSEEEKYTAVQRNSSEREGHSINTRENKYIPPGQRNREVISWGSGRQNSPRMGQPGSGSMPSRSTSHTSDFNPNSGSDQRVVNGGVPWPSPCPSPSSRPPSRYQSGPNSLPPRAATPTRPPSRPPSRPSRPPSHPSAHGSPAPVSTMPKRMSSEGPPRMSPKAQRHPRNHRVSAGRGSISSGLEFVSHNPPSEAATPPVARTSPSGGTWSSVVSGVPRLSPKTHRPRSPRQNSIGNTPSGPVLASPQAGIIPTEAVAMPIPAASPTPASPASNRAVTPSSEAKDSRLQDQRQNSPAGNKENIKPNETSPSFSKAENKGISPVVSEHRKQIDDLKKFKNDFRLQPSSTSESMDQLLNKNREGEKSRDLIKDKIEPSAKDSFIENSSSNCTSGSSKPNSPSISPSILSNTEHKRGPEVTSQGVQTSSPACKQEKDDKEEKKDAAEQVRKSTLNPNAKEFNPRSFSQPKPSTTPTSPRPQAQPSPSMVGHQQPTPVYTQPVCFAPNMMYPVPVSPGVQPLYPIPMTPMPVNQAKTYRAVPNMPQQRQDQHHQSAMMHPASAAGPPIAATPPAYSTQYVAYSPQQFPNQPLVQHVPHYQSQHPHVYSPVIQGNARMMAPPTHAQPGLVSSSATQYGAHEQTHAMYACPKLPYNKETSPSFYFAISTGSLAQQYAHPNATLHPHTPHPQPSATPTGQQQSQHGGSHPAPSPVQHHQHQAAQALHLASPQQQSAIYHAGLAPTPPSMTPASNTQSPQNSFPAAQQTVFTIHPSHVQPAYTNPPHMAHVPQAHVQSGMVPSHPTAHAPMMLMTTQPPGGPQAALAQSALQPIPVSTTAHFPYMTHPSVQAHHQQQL
Take `CC(=O)Oc1ccc2ccc(=O)oc2c1`: the Potency entry is “inactive”.

In the case of `Cc1nc2sc(C(=O)c3ccccc3)c(N)c2c(C)c1C`, the Potency result is “inactive”.

Consider `CCOC(=O)c1cc2c(=O)n3ccccc3nc2n(CCOC)/c1=N/C(=O)c1c(-c2c(F)cccc2Cl)noc1C`, for which the Potency result was “inactive”.

As to `CCCc1nnc(SCC(=O)Nc2cccc(Cl)c2Cl)o1`, the Potency entry is “inactive”.

Consider `COc1ccccc1-c1sc2ccccc2c1-c1ccc(OCCN2CCCCC2)cc1`, for which the Potency was 35.5 µM (active).

In the case of `CCOC(=O)c1cc2c(=O)n3ccccc3nc2n(CC2CCCO2)/c1=N\C(C)=O` (stereo unspecified), the Potency result was “inactive”.

Take `Clc1ccc(N2N=C(c3cccs3)CC2c2ccco2)cc1` (stereo unspecified): the Potency result was “inactive”.

On to `CCCc1nn(-c2ccc([N+](=O)[O-])cc2)c(O)c1/C=N/CCCn1ccnc1`, for which the Potency result was “inactive”.

In the case of `O=C1C=C(N(CCO)Cc2ccccc2)c2ccccc2C1=O`, the Potency is 29.9 µM (active).

With `CC(=O)c1ccc(S(=O)(=O)NCCC(=O)N2CCN(c3ccccn3)CC2)cc1`, the Potency result was “inactive”.

Regarding `COC(=O)c1ccc2oc(=O)c(S(=O)(=O)c3ccc(C)cc3)cc2c1`, the Potency result was “inactive”.

With `O=C(CCCCCn1c(=S)[nH]c2ccc(N3CCOCC3)cc2c1=O)NCc1ccc2c(c1)OCO2`, the Potency result was “inactive”.

`COc1cc(-c2nc3ccccn3c2/N=C/c2cccc(OC)c2O)ccc1O`: the Potency entry was “inactive”.

`CC(C)Cn1c(SC(C)C(=O)NCC2CCCO2)nc2ccc(Cl)cc2c1=O` (stereo unspecified): the Potency entry is “inactive”.

Regarding `CCO/C(O)=C1\C(C)=Nc2sc(C(=O)c3ccc(C)cc3)c(N)c2C1c1ccc(C(=O)OC)cc1` (stereo unspecified), the Potency result was “inactive”.

Turning to `Nc1ccccc1SC(CC(=O)c1ccccc1)c1cccc([N+](=O)[O-])c1` (stereo unspecified), the Potency was 2.82 µM (active).

As to `CC(=O)c1cccc(NC(=O)/C=C/c2ccc([N+](=O)[O-])s2)c1`, the Potency is 5.97 µM (active).

For `CC(=O)c1ccc(/N=c2\scc(C)n2C(C)C)cc1`, the Potency entry was “inactive”.

Turning to `Cc1cccn2c(=O)c3cc(C(=O)NC(C)C)c(=N)n(Cc4ccncc4)c3nc12`, the Potency result was “inactive”.

For the compound `CCOc1cc(CNCCCN2CCOCC2)cc(Br)c1OCC(=O)Nc1cccc(C(F)(F)F)c1`, the Potency was 20 µM (active).

As for `COc1ccc(C(=O)N/N=C\c2coc3ccccc3c2=O)cc1`, the Potency entry is “inactive”.

With `Cn1c(=O)oc2cc(S(=O)(=O)N3CCCC3)ccc21`, the Potency entry is “inactive”.

For `CCOC(=O)c1c(N)sc(C(=O)Nc2ccccc2)c1C`, the Potency entry was “inactive”.

For the compound `O=C(Cc1cc(=O)oc2cc(O)ccc12)NCC1CCC(C(=O)O)CC1` (stereo unspecified), the Potency result was “inactive”.

In the case of `COc1ccc(C2c3ccc4ccccc4c3Oc3ncn(CCCO)c(=N)c32)cc1` (stereo unspecified), the Potency was 35.5 µM (active).

For the compound `CCC(C)(C)c1ccc(OCCCC[n+]2cccc(C)c2C)c(C(C)(C)CC)c1`, the Potency was 31.6 µM (active).

Take `CCc1nc2c(OCCC3CCCCC3)cccn2c1N(C)C(=O)C1CC1`: the Potency is 35.5 µM (active).

As to `Cc1ccc(NC(=S)N(CCCN2CCCC2)Cc2cccn2Cc2ccc(Cl)cc2)cc1`, the Potency was 39.8 µM (active).

`N#CCC(=O)N/N=C/c1ccc(N2N=C(c3ccccc3)CC2c2ccccc2)cc1` (stereo unspecified): the Potency entry was “inactive”.

For the compound `Cn1nc([N+](=O)[O-])nc1Sc1cccc2cccnc12`, the Potency is 7.94 µM (active).

`O=C(CNC(=O)c1ccc(Cl)cc1)Nc1ccccc1C(F)(F)F`: the Potency result is “inactive”.

Take `CCCCOC(=O)c1ccc(NC(=O)C(=O)NCCN(CC)CC)cc1`: the Potency result is “inactive”.

As for `O=C(CSc1nnnn1C1CCCCC1)N1CCN(C(=O)c2ccco2)CC1`, the Potency result was “inactive”.

Regarding `NC(=O)c1sc2nc(-c3ccccc3)c3c(c2c1N)CCCC3`, the Potency result was “inactive”.

`COc1ccc(Cc2nnc(NC(=O)C3CC(=O)N(c4ccc(OC)cc4)C3)s2)cc1` (stereo unspecified): the Potency result is “inactive”.

Turning to `COCc1cc(C)nc2sc(C(=O)Nc3ccccc3Br)c(N)c12`, the Potency result is “inactive”.

Consider `CCN(CC)CCn1c(C)nc2c(sc3nc4c(cc32)COC(C)(C)C4)c1=O`, for which the Potency entry was “inactive”.

With `COc1cc(OC)c(OC)cc1CN1CCc2nc(Nc3ccc4c(c3)OCCO4)ncc2C1`, the Potency result is “inactive”.

Regarding `COc1ccc2nc(N3CCCCC3)c(C#N)cc2c1`, the Potency entry is “inactive”.

Regarding `COc1ccc(-c2c(C)c3ccc(O)cc3oc2=O)cc1`, the Potency result was “inactive”.

`CCN(CC)C(=O)c1cccc(-c2csc(C(O)c3ccccc3)n2)c1` (stereo unspecified): the Potency was 35.5 µM (active).

For the compound `O=c1cc(-c2ccccc2)c2ccc(O)cc2o1`, the Potency result was “inactive”.

Take `CC1=C/C(=N\OS(=O)(=O)c2ccccc2)C=CC1=O`: the Potency was 31.6 µM (active).

For `O=C(CNCCC1=CCCCC1)Nc1ccc(N2CCCCCC2)cc1`, the Potency was 25.1 µM (active).

As to `Cc1cc(C(=O)COC(=O)Cc2c(F)cccc2Cl)c(C)n1C`, the Potency entry is “inactive”.

Regarding `Cc1ccc(-n2nc(C)c(NC(=O)CCl)c2C)cc1C`, the Potency is 35.5 µM (active).

`O=C(Cn1nnc(-c2ccccc2)n1)NCC(=O)Nc1ccc(F)c(F)c1F`: the Potency entry is “inactive”.

Consider `COc1ccc(CCNC(=O)CCCn2c(=O)c3ccccc3n(Cc3cccc(Cl)c3)c2=O)cc1OC`, for which the Potency is 39.8 µM (active).

Regarding `O=C(CSc1cccc[n+]1[O-])c1cc(Cl)ccc1Cl`, the Potency was 3.77 µM (active).

On to `O=C1/C(=C/c2cccc(F)c2)Oc2cc(O)ccc21`, for which the Potency entry is “inactive”.

For `O=C1C(=O)c2ccccc2C(O)=C1CCCCl`, the Potency was 25.1 µM (active).

In the case of `COc1ccc(Cn2cc(C(=O)c3ccc(C)cc3)c(=O)c3cc(OC)c(OC)cc32)cc1`, the Potency is 11.2 µM (active).

With `NS(=O)(=O)c1ccc(CNC(=O)/C=C/c2ccco2)cc1`, the Potency result is “inactive”.

For the compound `CCOC(=O)c1cc2c(=O)n3ccccc3nc2n(CCCOC)/c1=N\C(=O)C(C)(C)C`, the Potency entry was “inactive”.

Take `Cc1cccn2c(=O)c3cc(C(=O)NCC4CCCO4)c(=N)n(Cc4ccc(F)cc4)c3nc12` (stereo unspecified): the Potency result was “inactive”.

`Oc1ccc(/C=C/c2ccc3cccc(O)c3n2)cc1Br`: the Potency result was “inactive”.

For `N#C/C(=N\Nc1ccc(Cl)c(Cl)c1)C(=O)C1CC1`, the Potency was 25.1 µM (active).

Consider `CC(C)=CCC/C(C)=C/CNC(=O)CC1C[C@H](C(=O)N2CCOCC2)[C@@]2(C)c3[nH]c4ccccc4c3CCN2C1=O` (stereo partly specified), for which the Potency is 31.6 µM (active).

As for `Cc1cc(NC(=O)CN(C)S(=O)(=O)c2ccc3c(c2)CCCC(=O)N3)ccc1Br`, the Potency is 31.6 µM (active).

Consider `COC(=O)C1=C(C)N(Cc2ccccc2)C(NCCc2c[nH]c3ccccc23)=N[C@H]1c1cccc(C(F)(F)F)c1`, for which the Potency was 25.1 µM (active).

On to `O=C(/C=C/c1ccc([N+](=O)[O-])o1)NNC(=O)c1ccc(F)cc1`, for which the Potency is 7.08 µM (active).
